A short description of test [1]: P-glycoprotein substrates identified in KB-3-1 adenocarcinoma cell line, qHTS therapeutic library screen (AID 1346986). Also: nearly all actives have a fitted effect of over 60% in size. The method, boiled down:
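Counter-screen: cherry-picked hits retested in the KB pair and in HEK-293 pcDNA/MDR-19 cells ± tariquidar. Primary screen used 72 h CellTiter-Glo viability in KB-3-1 and KB-8-5-11.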

Test [2] in a line: P-glycoprotein substrates identified in KB-8-5-11 adenocarcinoma cell line, qHTS therapeutic library screen (AID 1346987). Also: nearly all actives have a fitted effect of over 65% in size. As to activity change, negative = cytotoxicity: series mostly up to about 44 µM; % is scaled to controls: 0 for no effect and ±100 for the full control effect. The method, boiled down:
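KB-8-5-11: colchicine-selected sub-line of KB-3-1 over-expressing P-gp; assay medium lacked colchicine. 72 h drug exposure at 37 degree C, CellTiter-Glo.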

Results on 27 compounds are retold here after PubChem BioAssay (NCATS).

Inconclusive results are not listed. A number with no mark means an inactive call. Activity calls are given as the source filed them. Calls follow the shape of the dose curve; as a rule, active = well fitted curve in the direction sought with a large enough effect; inconclusive = small, poorly fitted or top-dose-only effect, or another doubt; inactive = no such curve, though single readings can be large; an effect the other way counts as inactive or inconclusive.

As to `CC1(C)OC(=O)C=C[C@@]2(C)C1CC(=O)[C@]1(C)C2CC[C@@]2(C)[C@H](c3ccoc3)OC(=O)[C@H]3O[C@]321` (some centres undefined), the Potency result in test [1] and in test [2] was “inactive” each time.
With `C/C=C/C=C/[C@@H]1O[C@](O)([C@H](CC)C(=O)NC/C=C/C=C(\C)[C@@H](OC)[C@@H](C)[C@@H]2O[C@H](/C=C/C=C/C=C(\C)C(=O)c3c(O)ccn(C)c3=O)[C@H](O)[C@@H]2O)[C@H](O)[C@H](O)C1(C)C`, the outcome in test [1] and in test [2] was “inactive [at 9.29 µM]” throughout.
Regarding `C=C1C(OC(C)=O)CCC2(C)CC3(O)OC(=O)C(C)=C3CC12` (centres undefined), the Potency entry in test [1] and in test [2] was “inactive” throughout.
As to `CC1(C)C2CC[C@]3(C)C(C(=O)C=C4[C@H]5C[C@@](C)(C(=O)O)CC[C@]5(C)CC[C@]43C)[C@@]2(C)CC[C@@H]1O` (some centres undefined), the Potency result in test [1] and in test [2] was “inactive” in each case.
Take `O=C(/C=C/c1ccc(O)c(O)c1)O[C@H]1[C@@H]2C=CO[C@@H](O[C@@H]3O[C@H](CO)[C@@H](O)[C@H](O)[C@H]3O)[C@@H]2[C@@]2(CO)O[C@@H]12`: the Potency result in test [1] and in test [2] was “inactive” in each case.
On to `CC(=O)NC(Cc1c[nH]c2ccccc(=O)c12)C(=O)O` (centres undefined), for which the Potency result in test [1] and in test [2] was “inactive” in each case.
Turning to `C[C@@]1(C(=O)O)CCC[C@@]2(C)C3=CC[C@H]4C[C@@]3(CC[C@H]12)CC4(O)CO` (some centres undefined), the Potency entry in test [1] and in test [2] was “inactive” in each case.
For the compound `C[C@@H](c1ccccc1)N(C(N)=NC#N)c1cccc2ncccc12`, the Potency result in test [1] and in test [2] was “inactive” in each case.
Consider `CC1=C[C@H](O)[C@H]2C(C)(C)CCC[C@]2(C)[C@@]1(O)CO`, for which the Potency result in test [1] and in test [2] was “inactive” in each case.
On to `C[C@@H]1O[C@@H](O[C@@H]2[C@@H](O)[C@H](O[C@@H]3[C@@H](O)[C@@H](O)[C@H](O[C@H]4[C@H](OC(=O)[C@]56CCC(C)(C)C[C@H]5C5=CCC7[C@@]8(C)C[C@H](O)[C@H](O[C@@H]9O[C@H](C(=O)O)[C@@H](O)[C@H](O)[C@H]9O)[C@@](C)(CO)C8[C@H](O)C[C@@]7(C)[C@]5(C)C[C@H]6O)O[C@@H](CO)[C@@H]4O)O[C@H]3C)OC[C@H]2O)[C@H](O)[C@H](O)[C@H]1O` (some centres undefined), for which, in test [1], the outcome is “inactive [at 9.29 µM]”. Moreover, the activity change, negative = cytotoxicity in test [2] is 8.82% [at 9.29 µM].
For `COCc1c(O)c(C(=O)O)c(C)c2c1OC(=O)c1c(C)cc(O)c(CO)c1O2`, the Potency entry in test [1] and in test [2] was “inactive” in each case.
For `CC(C)CC(=O)NCCn1cc(C(=O)O)c(=O)cc1C(O)c1ccccc1` (centres undefined), the Potency result in test [1] and in test [2] was “inactive” in each case.
For `C/C=C(\C)C(=O)O[C@H]1C=CC(=O)O[C@H]1/C=C/[C@H](O)[C@@H](C)O`, the Potency result in test [1] and in test [2] was “inactive” each time.
For the compound `C[C@@H]1O[C@@H](O[C@H]2[C@H](OC(=O)[C@]34CCC(C)(C)C[C@H]3C3=CCC5[C@@]6(C)C[C@@H](O)[C@@H](O[C@@H]7O[C@H](CO)[C@@H](O)[C@H](O)[C@H]7O)[C@@](C)(CO)C6[C@H](O)C[C@@]5(C)[C@]3(C)CC4)OC[C@H](O)[C@@H]2O)[C@H](O)[C@H](O[C@@H]2OC[C@](O)(CO)[C@H]2O)[C@H]1O[C@@H]1OC[C@@H](O)[C@H](O[C@H]2O[C@H](C)[C@@H](O)[C@H](O)[C@@H]2O)[C@H]1O` (some centres undefined), the outcome in test [1] is “inactive [at 9.29 µM]”. In addition, the activity change, negative = cytotoxicity in test [2] was 2.77% [at 9.29 µM].
`CC1OC(OC2C(OC3C(O[C@H]4CC[C@@]5(C)C(CC[C@]6(C)C5C(=O)CC5=C7CC(C)(C)CC(O)[C@]7(C)CC[C@]56C)C4(C)C)OC(C(=O)O)C(O)C3O)OCC(O)C2O)C(O)C(O)C1O` (some centres undefined): the outcome in test [1] and in test [2] was “inactive [at 9.29 µM]” throughout.
With `COc1cc(/C=C/C(=O)O[C@H]2[C@@H]3C=CO[C@@H](O[C@@H]4O[C@H](CO)[C@@H](O)[C@H](O)[C@H]4O)[C@@H]3[C@@]3(CO)O[C@@H]23)ccc1O`, the Potency entry in test [1] and in test [2] was “inactive” each time.
`CC1(C)COC(=O)[C@@H]1O[C@@H]1O[C@H](CO)[C@@H](O)[C@H](O)[C@H]1O`: the Potency result in test [1] and in test [2] was “inactive” throughout.
As for `CC(C)=CCC/C(C)=C/CO[C@@H]1O[C@H](CO[C@@H]2O[C@@H](CO)[C@H](O)[C@H]2O)[C@@H](O)[C@H](O)[C@H]1O`, the Potency entry in test [1] and in test [2] was “inactive” each time.
For `COc1cc(/C=C/C(=O)O[C@@H]2C[C@](O)(C(=O)O)C[C@@H](O)[C@H]2O)ccc1O`, the Potency entry in test [1] and in test [2] was “inactive” throughout.
Turning to `CSC(=O)OCC1=C[C@@H]2OC(=O)C3=CO[C@@H](O[C@@H]4O[C@H](CO)[C@@H](O)[C@H](O)[C@H]4O)[C@H]1[C@@H]32`, the Potency entry in test [1] and in test [2] was “inactive” throughout.
With `NC(N)=NCCC[C@H](NC(=O)c1sccc1NS(=O)(=O)c1cccc2nsnc12)C(=O)O`, the Potency entry in test [1] and in test [2] was “inactive” each time.
For `CC1=CC(=O)C2C(C)(C)CCC[C@]2(C)[C@H]1CC[C@H](C)CC(=O)O` (some centres undefined), the Potency result in test [1] and in test [2] was “inactive” throughout.
Regarding `CC/C=C/C=C/C1(C)OC(CC(CO)OC)=CC1=O` (centres undefined), the Potency entry in test [1] and in test [2] was “inactive” in each case.
As to `C=C1CCC2C(C)(C(=O)OC)CCCC2(C)C1CCC1=CCOC1=O` (centres undefined), the Potency entry in test [1] and in test [2] was “inactive” throughout.
Take `CC(=O)c1ccc(O[C@@H]2OC[C@@H](O)[C@H](O)[C@H]2O[C@]2(CO)O[C@H](CO)[C@@H](O)[C@@H]2O)c(O)c1`: the Potency result in test [1] and in test [2] was “inactive” in each case.
Turning to `C=C1C(=O)OC2CC(COC(=O)C(C)C)=C(C(C)CCCOC(C)=O)[C@@H](OC(C)=O)C12` (some centres undefined), the Potency result in test [1] and in test [2] was “inactive” in each case.
For `CC1(C)CC[C@]2(C(=O)O[C@@H]3O[C@H](CO[C@@H]4O[C@H](CO)[C@@H](O)[C@H](O)[C@H]4O)[C@@H](O)[C@H](O[C@@H]4O[C@H](CO)[C@@H](O)[C@H](O)[C@H]4O)[C@H]3O)CC[C@]3(C)C(=CCC4[C@@]5(C)CC[C@H](O[C@@H]6OC[C@@H](O)[C@H](O)[C@H]6O)[C@@](C)(C(=O)O)C5CC[C@]43C)[C@@H]2C1` (some centres undefined), the outcome in test [1] is “inactive [at 9.29 µM]”. The activity change, negative = cytotoxicity in test [2] was 2.51% [at 9.29 µM].
